HTT ATP protect – protects HTT-Q103 PC12 cells, measured by ATP | 0.14% of 230,000 active | AID 1471 | Potency, µM (series often up to 56.4 µM), inactives show cytoprotection (ATP increase), hits mostly activators | PC12 HTT-Q103 induced, cytoprotection, ATP luminescence, 40 h; also: % of control where 0% means no effect; nearly all actives have a fitted effect of over 45% in size
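Quantitative HTS on tebufenozide-induced (100 nM) PC12 cells expressing HTTQ103 exon 1–GFP; compounds tested as a concentration series; survival measured via cellular ATP.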
KDM4E inh – JMJD2E (human) inhibition | B2RXH2 | JMJD2E catalytic domain, FDH-coupled NADH fluorescence (FDH is formaldehyde dehydrogenase) | Potency, µM (series often up to 57.1 µM), for the others: at the highest dose activity change, negative = inhibition, usual class: inhibitors | 1.6% of 230,000 active | AID 2147; active = well fitted inhibition curve with a large enough effect, not every such curve was filed as active; inconclusive = small, poorly fitted or top-dose-only effect, or another doubt; inactive = no such curve, though single readings can be large or run the other way;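 also: 0% = wells with enzyme and -100% = buffer wells without enzyme; nearly all actives have a fitted effect of over 50% in size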
Target sequence (B2RXH2 1-337 limits assumed): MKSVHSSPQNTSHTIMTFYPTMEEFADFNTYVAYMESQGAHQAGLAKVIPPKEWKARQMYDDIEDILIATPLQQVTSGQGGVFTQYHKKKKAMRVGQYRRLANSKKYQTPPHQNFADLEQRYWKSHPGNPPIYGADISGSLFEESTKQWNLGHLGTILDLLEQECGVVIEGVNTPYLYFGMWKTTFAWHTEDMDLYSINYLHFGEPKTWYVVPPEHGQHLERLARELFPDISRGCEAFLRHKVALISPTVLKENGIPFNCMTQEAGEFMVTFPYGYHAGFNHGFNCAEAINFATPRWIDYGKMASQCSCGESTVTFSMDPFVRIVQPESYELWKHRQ
HTT aggregate – mutant huntingtin aggregation inhibition; PC12 HttQ103-GFP aggregates, Acumen cytometry, 40 h; Potency, µM (doses to about 46.1 µM), without a hit: at the highest dose activity change, negative = inhibition, most hits filed as inhibitors; 1.1% of 220,000 active; also: % is scaled to controls: 0 for no effect and ±100 for the full control effect; nearly all actives have a fitted effect of over 60% in size
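Compounds (qHTS titration) were added to PC12 cells expressing an ecdysone-driven HTT exon 1 Q103–GFP fusion after induction with 100 nM tebufenozide. Aggregate formation was measured as GFP objects in cell lysates.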
L3MBTL1 inh-1 – blocks human L3MBTL1. Q9Y468. AlphaScreen L3MBTL1–H3K9me1 peptide binding. Potency, µM (doses to about 57.1 µM), for inactives: at the highest dose activity, negative = inhibition, hits mostly inhibitors. 0.66% of 230,000 active; also: % is scaled to controls: 0 for no effect and ±100 for the full control effect; nearly all actives have a fitted effect of over 60% in size
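AlphaScreen assay: L3MBTL1 (50 nM final) was preincubated 30 min at room temperature with biotinylated H3(1-15)K9me1 peptide (75 nM final), then 30 min with library compounds; streptavidin donor and nickel chelate acceptor beads (10 ug/mL final) added, 30 min dark.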
L3MBTL1 inh-2 – L3MBTL1 binding inhibition validated; shares compounds with L3MBTL1 inh-1; L3MBTL1 methyl-lysine binding inhibition, biochemical qHTS; Potency, µM, usual class: inhibitors; 91% of 500 active; AID 540279; also: nearly all actives have a fitted effect of over 70% in size
AlphaScreen ctr2 – AlphaScreen signal inhibition, L3MBTL1 hit counter-screen; shares compounds with L3MBTL1 inh-1; AlphaScreen counterscreen, signal inhibition; Potency, µM (titrated, usually from 57.1 µM), for inactives: at the top dose activity change, negative = inhibition, usual class: inhibitors; 500 tested, under 10 active; also: 0% is about no effect
* marks the source's active call; other numbers are inactive results; ? = inconclusive; . = no result shown; [ ] = remark or other dose. Only some compounds are listed: those with a hit (about 1.8% of all), similar ones and a draw of the others. Unless noted, calls follow the shape of the dose curve; as a rule, active = well fitted curve in the direction sought with a large enough effect; inconclusive = small, poorly fitted or top-dose-only effect, or another doubt; inactive = no such curve, though single readings can be large; an effect the other way counts as inactive or inconclusive. Potency is read from the fitted curve at half-maximal effect.

SMILES | HTT ATP protect | KDM4E inh | HTT aggregate | L3MBTL1 inh-1 | L3MBTL1 inh-2 | AlphaScreen ctr2
COc1cc(OC)c(/C=C2/C(=O)Nc3ccccc32)c(OC)c1 | -22%[1.9 µM] | 0% | . | . | . | .
CN(C)C(=O)c1ccc(-c2ccc3ncnc(N4CCOCC4)c3c2)cc1 | -89% | . | . | . | . | .
CCCCCCCCCCCCCCCCCC(=O)NC[C@@H](COP(=O)([O-])OCC[N+](C)(C)C)OCC | -21%[1.9 µM] | . | . | . | . | .
CC1CCCC(C)N1C(=O)c1cccc2c1-c1ccccc1/C2=N/O (stereo not drawn) | 6%[1.9 µM] | -10% | 7.9µM* | 1% | . | .
c1cc2c3c(c1)c1c(n3CCNC2)CCCC1 | -11% | ? | . | . | . | .
CO/N=C(/C(=O)N[C@@H]1C(=O)N2C(C(=O)O)=CCS[C@H]12)c1csc(N)n1 | -9% | . | -5% | . | . | .
Cc1nnc(NC(=O)C2CCN(S(=O)(=O)c3ccc(F)c(Cl)c3)CC2)o1 | . | . | . | 35µM* | ? | -6%
Cc1cc(C(=O)O)ccc1-c1ccc(/C=C2\NC(=O)N(Cc3ccccc3Cl)C2=O)o1 | . | -4% | 20% | 18µM* | 7.5* | 35%
O=C(Nc1nc2ccc(F)cc2s1)C1CCN(S(=O)(=O)c2cc([N+](=O)[O-])ccc2Cl)CC1 | 23%[10 µM] | -16% | ? | 28µM* | 6.7* | ?
c1ccc(-c2nc(-c3ccncc3)n[nH]2)nc1 | 6%[10 µM] | ? | 1%[9.22 µM] | 3.2µM* | 4.7* | -95%
Cc1ccc2nc(NC(=O)C3CCN(S(=O)(=O)c4cc([N+](=O)[O-])ccc4Cl)CC3)sc2c1 | 0%[10 µM] | -3% | ? | 10µM* | 9.5* | -16%
COc1c2c(cc3c1C(NC(N)=O)[N+](C)(C)CC3)OCO2 (stereo not drawn) | ? | -3% | . | . | . | .
C[C@@H](c1ccccc1)N1C(=O)[C@@H]2[C@H]3C(=CC[C@H]2C1=O)C(=O)[C@H]1O[C@H]1[C@H]3O | -4%[10 µM] | . | . | . | . | .
CCC[C@@H]1O[C@@H]2C[C@@H]3[C@@H]4CCC5=CC(=O)C=C[C@@]5(C)[C@H]4[C@H](O)C[C@@]3(C)[C@@]2(C(=O)CO)O1 | 10%[1.9 µM] | . | . | . | . | .
Cc1ccc(NC(=O)CCCCCC2NC(=O)NC2C)cc1 (stereo not drawn) | 3% | -1% | 6% | . | . | .
O=C(O)CCc1ccc(-c2cccs2)n1CCC(=O)O | 2% | ? | 24% | 4µM* | 17* | -21%
CC#CCC1(C(=O)OC)C(=O)NC[C@H]1c1ccccc1 (stereo partly drawn) | ? | -2% | . | . | . | .
Cc1ccc(C(C#N)c2ccc3c(C(F)(F)F)cc(C(F)(F)F)nc3n2)cc1 (stereo not drawn) | -55% | 3% | ? | ? | . | .
CC(=O)Oc1ccc2c(=O)c(Oc3ccccc3)coc2c1OC(C)=O | . | 3.5µM* | ? | 14µM* | 9.5* | 9%
COc1ccc(-n2c(C)cc(/C=C3\SC(=S)N(Cc4ccco4)C3=O)c2C)cc1 | -11%[10 µM] | -1% | -27% | -10% | . | .
Clc1ccc2c(NCc3ccco3)ncnc2c1 | -12% | 1% | 14µM* | . | . | .
Cc1nc(N)sc1-c1csc(Nc2cccc(C(=O)O)c2)n1 | . | . | . | 22µM* | 21* | 4%
CNC(=O)[C@@H]1O[C@@H](n2cnc3c(NCc4ccc(N)cc4)ncnc32)[C@@H](O)[C@H]1O | -2%[1.9 µM] | . | . | . | . | .
COC(=O)c1ccc(N2NC(=O)/C(=C/c3ccc(-c4ccc(Cl)c(C(=O)O)c4)o3)C2=O)cc1 | . | -26% | . | 6.3µM* | 1.7* | -17%
Nc1cc(-c2ccc(Br)cc2)nn1S(=O)(=O)c1cccc2nsnc12 | -76% | 4% | 25µM* | . | . | .
O=C(NC(=S)NNC(=O)c1ccccc1O)c1cccnc1 | . | 20µM* | -20% | ? | . | .
COCCN(C(=O)COC(=O)c1cc2c(s1)CCC2)c1c(N)n(Cc2ccccc2)c(=O)[nH]c1=O | . | . | . | 2.5µM* | 0.84* | -2%
COC(=O)Cn1c(C)c(C#N)c2ccccc21 | -29%[10 µM] | 6% | -14% | -16% | . | .
